According to PubChem BioAssay (NCI):
Values joined by “and” are separate entries in the source; they are usually repeats but may differ in a detail not shown here. Equal values may be shown once. This is part of a sample that, as a whole, favours compounds with a hit. Of some 83,000 tested, about 20% had one in any assay.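 In brief: 96-well plates, 48 h treatment, single concentration, percent growth endpoint.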 Active and inactive are the calls of the source. The calls were made as follows: active = growth percent below 10; inactive = the rest.

How the values were obtained:
Assay in all cases: NCI-60 one-dose screen, 48 h (100 = growth as untreated, 0 = no growth, -100 = all killed)
Details in all cases: 10 µM unless noted
T-47D breast = system: T-47D breast
BT-549 breast = system: BT-549 breast
MDA-MB-435 melanoma = system: MDA-MB-435 melanoma
MCF7 breast = system: MCF7 breast
HCT-116 colon = system: HCT-116 colon
HCC-2998 colon = system: HCC-2998 colon
KM12 colon = system: KM12 colon
SW-620 colon = system: SW-620 colon

Measured: growth

CCOc1ccc2cc(-c3nn(CC4CCN(C)CC4)c4ncnc(N)c34)ccc2c1
inactive: T-47D breast 68.5% and 54.7% | BT-549 breast 71.6% and 45.7% | MDA-MB-435 melanoma 95.4% and 15.9% | MCF7 breast 85.7% and 55.5% | HCT-116 colon 63.2% and 24.4% | HCC-2998 colon 102% and 54.5% | KM12 colon 89.4% and 66.5%

Cc1ccc(-c2noc(CC(=O)c3ccc([N+](=O)[O-])cc3)n2)cc1
inactive: T-47D breast 87.8% | BT-549 breast 103% | SW-620 colon 102% | MCF7 breast 98.2% | HCT-116 colon 98.7% | HCC-2998 colon 103% | KM12 colon 98%

COc1ccc(/C(C#N)=C/c2ccccn2)cc1
inactive: T-47D breast 88.7% and 115% | BT-549 breast 103% | SW-620 colon 112% and 130% | MCF7 breast 104% and 102% | HCT-116 colon 96.3% and 104% | HCC-2998 colon 97.7% and 103% | KM12 colon 101% and 102%

Nc1ccc(N=Nc2ccc(S(=O)(=O)O)cc2)cc1S(=O)(=O)O
inactive: T-47D breast 97.9% and 98.3% | BT-549 breast 120% and 148% | MDA-MB-435 melanoma 108% and 101% | MCF7 breast 104% and 92.8% | HCT-116 colon 90.2% and 114% | HCC-2998 colon 105% and 94.5% | KM12 colon 96.1% and 105%

O=S(=O)(Nc1ccccc1)C1CCCCC1
inactive: T-47D breast 116% and 105% | BT-549 breast 121% | MDA-MB-435 melanoma 107% and 102% | MCF7 breast 94.2% and 104% | HCT-116 colon 99.6% and 107% | HCC-2998 colon 116% and 106% | KM12 colon 106% and 112%

O=C(Nc1cccc(Cl)c1)c1cc2ccccc2cc1O
active: BT-549 breast 6.65% and 0.941%
15.5% (inactive) and 2.04% (active): T-47D breast
18.9% (inactive) and 6.81% (active): HCT-116 colon
inactive: SW-620 colon 13.1% and 13.9% | MCF7 breast 35.5% and 16.9% | HCC-2998 colon 27.4% | KM12 colon 15.4% and 11.8%

O=C(Nc1cccc(-n2ccc3c(NC(=O)c4ccccc4)nccc32)c1)c1ccc(Cl)c(C(F)(F)F)c1
-54.5% (active) and 42.7% (inactive): KM12 colon
-48.5% (active) and 37.4% (inactive): MCF7 breast
-99.1% (active) and 32.4% (inactive): HCT-116 colon
-27.9% (active) and 64.4% (inactive): HCC-2998 colon
-75.1% (active) and 76.7% (inactive): BT-549 breast
-36.7% (active) and 88.1% (inactive): T-47D breast
-59% (active) and 54.9% (inactive): MDA-MB-435 melanoma

COc1cc2c(Nc3ccc(Cl)c(Cl)c3F)ncnc2cc1OCC1C[C@@H]2CN(C)C[C@@H]2C1 (some centres undefined)
active: T-47D breast -74.6% and -6.7% | MDA-MB-435 melanoma -95.8% and -38% | HCT-116 colon -85.4% and 7.79%
-87.2% (active) and 36.9% (inactive): BT-549 breast
-71.9% (active) and 13.4% (inactive): MCF7 breast
-88.5% (active) and 39.9% (inactive): KM12 colon
-87.7% (active) and 22.2% (inactive): HCC-2998 colon

CC(=O)NC(Cc1ccccc1)C(=O)Oc1ccc2ccccc2c1 (centres undefined)
inactive: T-47D breast 99.3% and 108% | BT-549 breast 110% | SW-620 colon 107% and 96.7% | MCF7 breast 113% and 97.8% | HCT-116 colon 113% and 114% | HCC-2998 colon 105% and 97% | KM12 colon 103% and 94.8%

CCN(CC)CCCC(C)N(Cc1ccccc1)CC(O)c1ccc(Cl)cc1 (centres undefined)
inactive: T-47D breast 94.5% and 91.3% | BT-549 breast 110% and 102% | SW-620 colon 98.8% and 113% | MCF7 breast 105% and 99.3% | HCT-116 colon 102% and 100% | HCC-2998 colon 101% | KM12 colon 103% and 101%

O=[N+]([O-])c1ccc(Oc2ccccc2)cc1
inactive: T-47D breast 116% and 100% | BT-549 breast 83.9% and 106% | SW-620 colon 95.7% and 94.1% | MCF7 breast 105% and 95.2% | HCT-116 colon 98.2% and 106% | HCC-2998 colon 102% and 105% | KM12 colon 101% and 105%

O=[N+]([O-])c1ccc2nc3c4ccccc4c4ccccc4c3nc2c1
inactive: T-47D breast 67.9% | BT-549 breast 86.9% | SW-620 colon 63.4% | MCF7 breast 65% | HCT-116 colon 33.6% | HCC-2998 colon 89.8% | KM12 colon 89.3%

O=C(/C=C\c1ccnc2ccccc12)c1ccc([N+](=O)[O-])cc1
active: HCT-116 colon 0.905% and -94%
inactive: T-47D breast 70.3% and 59.3% | BT-549 breast 80.4% and 77.9% | MCF7 breast 75.8% and 25.4% | HCC-2998 colon 82.7% | KM12 colon 83.3% and 33.1%
80.6% (inactive) and 6.55% (active): SW-620 colon

O=C(Nc1ccc(Br)cc1)c1cc(Br)ccc1O
24.4% (inactive) and -42.1% (active): HCC-2998 colon
active: BT-549 breast -16.1% and -40.7% | MDA-MB-435 melanoma -1.59% and -13.4% | MCF7 breast 5.04% and 4.44% | HCT-116 colon 0.123% and 0.553% | KM12 colon 4.3% and -15.4%
14.7% (inactive) and -7.33% (active): T-47D breast

CNC(=O)c1ccc(C)c(-n2c(C)cc(OCc3ccc(F)cc3F)c(Br)c2=O)c1
inactive: T-47D breast 40.9% and 58.7% | BT-549 breast 75.7% and 76.4% | SW-620 colon 79.9% and 95.9% | MCF7 breast 82.8% and 90.5% | HCT-116 colon 68.1% and 78.4% | HCC-2998 colon 67.5% and 72.6% | KM12 colon 90% and 92.5%

Cc1ccc(S(=O)(=O)Nc2ccc3cc([N+](=O)[O-])ccc3c2[N+](=O)[O-])cc1
inactive: T-47D breast 65.1% and 98.3% | BT-549 breast 92.3% and 95.5% | SW-620 colon 91.9% and 93.4% | MCF7 breast 89.7% and 97.2% | HCT-116 colon 83.8% and 80.7% | HCC-2998 colon 73.9% and 95.8% | KM12 colon 73.5% and 91.6%

COc1cc(-c2nccc3cc4c(cc23)OCO4)cc(OC)c1OC
inactive: T-47D breast 27.6% and 31.9% | BT-549 breast 56.8% | SW-620 colon 16.7% and 17.5% | MCF7 breast 20.9% and 16.7% | HCT-116 colon 18.7% and 25.3% | HCC-2998 colon 59.8% and 48.4% | KM12 colon 32.3% and 25%

Oc1ccc(/C=C/c2ccccc2)cc1
inactive: T-47D breast 97.4% and 92.3% | BT-549 breast 62.6% and 68.1% | SW-620 colon 72.1% and 62.7% | MCF7 breast 65% and 75% | HCT-116 colon 75.8% and 73.8% | HCC-2998 colon 86.8% and 86.5% | KM12 colon 54% and 54.6%

CCOc1ccc2cc(-c3nn(CC4CCNCC4)c4ncnc(N)c34)ccc2c1
inactive: T-47D breast 71% and 34.2% | BT-549 breast 86.1% and 36.2% | SW-620 colon 91.6% and 37.3% | MCF7 breast 78.8% and 46.2% | HCT-116 colon 80.4% and 16.4% | HCC-2998 colon 110% and 49.1% | KM12 colon 14.5% and 11.9%

Cc1cccc(/C=C\C(=O)c2ccccc2)c1
inactive: T-47D breast 93.8% and 93.5% | BT-549 breast 90.5% | SW-620 colon 84.6% and 62.2% | MCF7 breast 43.4% and 82.6% | HCT-116 colon 56.9% | HCC-2998 colon 97% and 103% | KM12 colon 85.6% and 62.7%

Cc1nn(-c2ccccc2)nc1C(=O)Nc1ccccc1C(=O)NCC1CC1
inactive: T-47D breast 76.8% and 28.7% | BT-549 breast 123% and 84.8% | MDA-MB-435 melanoma 102% and 85.9% | MCF7 breast 81.1% and 56.5% | HCC-2998 colon 102% and 116% | KM12 colon 117% and 93.9%
63.9% (inactive) and -13.4% (active): HCT-116 colon

CN1CCN(Cc2occc(=O)c2O)CCN(C)CCN(Cc2occc(=O)c2O)CC1
inactive: T-47D breast 93.8% and 77.4% | BT-549 breast 97.1% and 84% | SW-620 colon 113% and 15.6% | MCF7 breast 91.6% and 24.9% | HCT-116 colon 100% and 10.6% | HCC-2998 colon 112% and 47.5% | KM12 colon 109% and 28.9%
